Rce1 inhib = inhibitors of yeast Ras-converting enzyme; calls only; yeast membranes, quenched prenylated peptide cleavage fluorescence; 290,000 tested, 0.27% active; AID 2563; Q03530;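 active = fall in fluorescence gain of 50% or more versus controls, with final raw signal at or below 3038400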;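 also: plate controls were neutral control wells for no effect and wells lacking membranes for full effect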
Target sequence (Q03530 whole entry, looked up): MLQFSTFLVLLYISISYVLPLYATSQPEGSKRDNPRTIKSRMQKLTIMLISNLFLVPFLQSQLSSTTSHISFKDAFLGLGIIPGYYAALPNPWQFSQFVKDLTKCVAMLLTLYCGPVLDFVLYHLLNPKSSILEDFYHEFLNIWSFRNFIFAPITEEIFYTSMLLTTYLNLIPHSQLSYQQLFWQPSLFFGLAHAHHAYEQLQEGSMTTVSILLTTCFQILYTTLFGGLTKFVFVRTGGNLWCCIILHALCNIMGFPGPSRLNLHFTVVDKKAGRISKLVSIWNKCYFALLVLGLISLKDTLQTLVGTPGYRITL
MEKK3 PB1 HTS = raises or lowers MEK5 binding to the human MEKK3 PB1 domain; bead-based flow cytometry, Alexa488-MEK5 binding to MEKK3; actives lie on both sides; 0 = blocked by unlabeled MEK5, 100 = vehicle; binding response (% of control), % at 10 µM; 290,000 tested, 1.4% active;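 active = binding response more than 3 SD above or below the average of its plate-row segment, actives on both sides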;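 also: Alexa488 bead fluorescence after subtracting the streptavidin-only scavenger bead signal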
UBC13 inh = human UBC13 polyubiquitination inhibition; inhibition, % at 20 µM; 330,000 tested, 0.47% active; P61088; UBC13 polyubiquitin chain formation, TR-FRET; AID 485273; in the data active = inhibition above about 45%, passing the limit was not always enough
Target sequence (P61088 whole entry, looked up): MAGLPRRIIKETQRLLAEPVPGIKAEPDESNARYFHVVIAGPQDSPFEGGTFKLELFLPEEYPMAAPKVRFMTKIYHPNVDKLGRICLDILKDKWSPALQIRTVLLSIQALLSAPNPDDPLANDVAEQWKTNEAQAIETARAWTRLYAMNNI
MEKK2mut PB1 HTS = signal of MEK5 binding to mutant human MEKK2 PB1 domain; AID 1530; percent response, % at 10 µM; bead flow cytometry, Alexa488-MEK5 binding to MEKK2 mutant; 290,000 tested, 0.35% active; in the data active = percent response above about 24%, passing the limit was not always enough
MEKK2wt PB1 HTS = raises or lowers MEK5 binding to wildtype human MEKK2 PB1 domain | Q9Y2U5 | bead flow cytometry, Alexa488-MEK5 binding to MEKK2 WT; actives lie on both sides | binding response (% of control), % at 10 µM | 290,000 tested, 1.1% active | AID 1531; in the data active = binding response below about 67% or above about 130%
MEKK2wt confirm = raises or lowers MEK5 binding to wildtype human MEKK2, retest; 5,900 tested, 2.4% active; binding response (% of control), % at 10 µM; bead flow cytometry, Alexa488-MEK5 binding to MEKK2 WT; actives lie on both sides; shares compounds with MEKK3 PB1 HTS; in the data active = binding response below about 16% or above about 210%; inactive = in between
MEKK2mut-MEK5 = signal of MEK5 binding to mutant human MEKK2, retest. shares compounds with MEKK3 PB1 HTS. bead flow cytometry, Alexa488-MEK5 binding to MEKK2 mutant. percent response, % at 10 µM. 5,900 tested, 2% active; in the data active = percent response mostly above about 71%, no sharp cut-off; inactive = mostly below about 38%;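 also: higher means compound restores mutant binding toward wildtype level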
MEKK3-MEK5 inh = MEKK3-MEK5 PB1 inhibition, single concentration confirmation; shares compounds with MEKK3 PB1 HTS; bead flow cytometry, Alexa488-MEK5 binding to MEKK3; active compounds read low; binding response (% of control), % at 10 µM; 5,900 tested, 1.8% active;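 active = binding response below 72% of control, or above a set upper limit, though filed actives all read lower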;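 also: 100% = DMSO only wells and 0% = binding blocked by excess unlabeled MEK5; lower values mean stronger disruption of MEK5 binding to MEKK3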
Starred values were filed as active, the others as inactive; i = inactive; ? = inconclusive; / = no result shown; + = active, no number; [ ] = another dose, or the depositor's remark. An excerpt weighted towards active compounds, which were near 2.5% of everything screened.

SMILES	Rce1 inhib	MEKK3 PB1 HTS	UBC13 inh	MEKK2mut PB1 HTS	MEKK2wt PB1 HTS	MEKK2wt confirm	MEKK2mut-MEK5	MEKK3-MEK5 inh
CCCCN1CNC(=S)N(Cc2ccccc2)C1	i	130.0*	9.7	0.0	105.0	97.0	-7.0	102.0
COc1ccc(-c2csc(N)n2)cc1	i	93.0	-3.6	-1.0	96.0	/	/	/
COc1ccnc(Oc2ccccc2)c1C(=O)N/C=N/OCc1ccccc1	/	67.0*[inhibitor]	1.0	-39.0	68.0	103.0	-3.0	103.0
O=C(CSc1nnc(-c2ccccc2)o1)c1ccc2c(c1)OCCO2	i	80.0*[inhibitor]	-9.6	-15.0	85.0	109.0	6.0	103.0
COc1ccc(-c2nnc3ccc(SCC(=O)Nc4nccs4)nn23)cc1OC	i	128.0*	-4.0	1.0	108.0	101.0	5.0	102.0
Cc1cc(C)c2nc(C)cc(N/N=C/c3ccc(O)cc3)c2c1	i	115.0	?	119.0*	237.0*	244.0*	102.0*	111.0
COc1ccccc1N(CC(=O)NCC1CCCO1)C(=O)CNS(=O)(=O)c1ccc(C)cc1 (stereo unspecified)	i	103.0	1.8	10.0	109.0	/	/	/
O=C(OCCC1Oc2cccnc2NC1=O)c1ccc([N+](=O)[O-])cc1 (stereo unspecified)	i	74.0*[inhibitor]	0.7	-9.0	75.0	100.0	-1.0	99.0
Cn1c(CNC(=O)CNC(=O)c2ccc(F)cc2)cc(=O)n(C)c1=O	i	100.0	3.3	4.0	103.0	/	/	/
O=C(CSc1ccc(F)cc1)NC1CCCCC1	i	2.0*[inhibitor]	-14.2	-84.0	1.0*[inhibitor]	106.0	5.0	107.0
Cc1ccccc1NC(=O)c1c(Cl)nc(C)c(Cl)c1C	i	104.0	4.7	-1.0	104.0	/	/	/
COc1cc(O)c(C(CCN2CCOCC2)c2ccc(N(C)C)cc2)c(OC)c1 (stereo unspecified)	i	90.0	2.4	10.0	90.0	/	/	/
COc1ccccc1CNc1cc(C)ccn1	i	105.0	-3.7	9.0	107.0	/	/	/
COc1ccc(NC(=O)c2cc(C)nc3ccccc23)c(OC)c1	i	100.0	11.7	-2.0	93.0	/	/	/
Cc1ccc(-c2csc(/C(C#N)=C/Nc3ccc4c(c3)OCCO4)n2)cc1	i	113.0	-2.4	0.0	105.0	/	/	/
CCCCn1c(=O)c(-c2ccccc2)c(O)c2ccccc21	+	131.0*	3.8	5.0	129.0	104.0	-4.0	100.0
COc1cc(NC(=O)CN(C)Cc2cccc(F)c2)c(C)cc1[N+](=O)[O-]	i	128.0*	-12.7	0.0	112.0	104.0	-2.0	104.0
COc1cc(C(C)=O)ccc1COc1ccc(C(=O)OCC(N)=O)cc1OC	i	72.0*[inhibitor]	4.6	-1.0	98.0	110.0	12.0	107.0
COc1ccc(NC(=O)C(c2ccc(OC)cc2)N(C)C(=O)CC2NC(=O)NC2=O)cc1 (stereo unspecified)	i	109.0	-7.2	1.0	105.0	/	/	/
COc1cc([N+](=O)[O-])ccc1NC(=O)CSc1ccccn1	i	103.0	-1.5	6.0	96.0	/	/	/
COc1ccc(-c2nsc3c(SCc4ccccc4)ncnc23)cc1	i	144.0*	?	0.0	107.0	97.0	1.0	101.0
CCOc1ccc(N/C=C\C(=O)c2ccc3c(c2)OCO3)cc1	i	102.0	2.6	2.0	103.0	/	/	/
O=C(COC(=O)CCN1C(=O)/C(=C\C=C\c2ccccc2)SC1=S)Nc1cc(F)ccc1F	i	92.0	-25.3	-34.0	58.0*[inhibitor]	68.0	-18.0	94.0
COc1ccc(C(=O)N2CCOCC2)cc1Br	i	125.0*	-6.3	7.0	121.0	93.0	-3.0	96.0
COc1cc(/C=C(/C#N)c2nc3ccccc3c(=O)[nH]2)ccc1O	i	140.0*	-141.9	1.0	104.0	99.0	-4.0	101.0
SMILES	Rce1 inhib	MEKK3 PB1 HTS	UBC13 inh	MEKK2mut PB1 HTS	MEKK2wt PB1 HTS	MEKK2wt confirm	MEKK2mut-MEK5	MEKK3-MEK5 inh
COc1ccc(N=C2SC(C(=O)Nc3ccc(C(=O)O)cc3)CC(=O)N2Cc2cccs2)cc1 (stereo unspecified)	i	131.0*	-4.2	24.0	122.0	104.0	2.0	107.0
COc1ccc(C(=O)c2cc([N+](=O)[O-])ccc2N2CCN(C)CC2)cc1	i	90.0	0.7	-6.0	98.0	/	/	/
CCc1ccc(N=CC23c4ccccc4C(c4ccccc42)C2C(=O)N(c4ccc(OC)cc4)C(=O)C23)cc1 (stereo unspecified)	i	81.0*[inhibitor]	-2.1	-4.0	81.0	94.0	-4.0	95.0
CCCCNC(=O)O[C@H]1C[C@@H]2CCN3C(=O)CCC[C@H]([C@H]1Cc1ccccc1)[C@H]23	i	98.0	1.4	-4.0	94.0	/	/	/
Cc1ccc(C)c2c(N)c3c(nc12)CCCCC3 (tested in a mixture with another compound)	i	94.0	-1.4	-2.0	94.0	/	/	/
C/C=C/c1ccc(OCCOCCNCc2ccccc2)c(OC)c1	i	113.0	15.7	24.0*	195.0*	156.0	31.0	108.0
CC(C(=O)Nc1ccc(N2CCOCC2)cc1)N1C(=O)c2ccccc2C1=O (stereo unspecified)	i	93.0	-1.4	-1.0	95.0	/	/	/
CN1C(=O)[C@@H]2[C@@H]3C[C@@H]([C@H]4ON=C(c5ccc(Cl)cc5)[C@@H]34)[C@@H]2C1=O	i	102.0	-6.6	-1.0	101.0	/	/	/
COc1ccc(C2=NO[C@@H]3[C@@H]4C[C@@H]([C@H]5C(=O)N(C)C(=O)[C@@H]45)[C@H]23)cc1	i	153.0*	-10.9	2.0	107.0	101.0	-1.0	100.0
CN(C)CCCNc1ncnc2oc(-c3ccccc3)c(-c3ccccc3)c12	i	107.0	9.0	19.0	134.0*	115.0	14.0	100.0
COC(=O)c1ccc(OC(=O)c2cccnc2)cc1	i	128.0*	9.6	0.0	106.0	97.0	-7.0	95.0
O=[N+]([O-])c1c(NCCCO)cc(SCc2ccco2)c2nonc12	i	106.0	-26.0	4.0	101.0	/	/	/
Clc1ccccc1CNCC1CCCO1 (stereo unspecified)	i	108.0	-3.5	27.0*	110.0	104.0	5.0	104.0
CCOC(=O)c1c(NC(=O)c2cccs2)sc2c1CCCC2	i	1.0*[inhibitor]	16.6	-9.0	-1.0*[inhibitor]	98.0	6.0	98.0
